Reference: PubChem BioAssay (Tox21)
Values joined by “and” are separate entries in the source; they are usually repeats but may differ in a detail not shown here. Equal values may be shown once. Results filed as inconclusive are left out. Active and inactive are the calls of the source. Unless noted, calls come from the whole dose curve.

What was measured:
[1] = Nuclear factor erythroid 2-related factor 2/antioxidant responsive element (Nrf2/ARE) small molecule agonists: qHTS cell viability counter screen in human keratinocytes (AID 1919968; active = well fitted curve in the direction sought with a large enough effect in the repeat runs; an effect the other way counts as inactive or inconclusive; note: nearly all actives have a fitted effect of over 55% in size; note: potency is the fitted concentration of half-maximal effect)
Summary of the method: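 Viability counter-screen: KeratinoSens reporter cells, DMSO-delivered compounds, 23 h at 37 C, CellTiter-Fluor fluorescence.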

[2] = Nuclear factor erythroid 2-related factor 2/antioxidant responsive element (Nrf2/ARE) small molecule agonists: luciferase reporter gene qHTS assay in human keratinocytes (AID 1919969); note: nearly all actives have a fitted effect of over 35% in size
[3] = target: Gonadotropin-releasing hormone receptor (Homo sapiens) (UniProt P30968); assay: Human gonadotropin-releasing hormone receptor (GnRHR) small molecule agonists, calcium flux assay in GnRHR-HEK293 cells (AID 1920063); note: nearly all actives have a fitted effect of over 35% in size
Gonadotropin-releasing hormone receptor (Homo sapiens), sequence (P30968 whole entry, looked up): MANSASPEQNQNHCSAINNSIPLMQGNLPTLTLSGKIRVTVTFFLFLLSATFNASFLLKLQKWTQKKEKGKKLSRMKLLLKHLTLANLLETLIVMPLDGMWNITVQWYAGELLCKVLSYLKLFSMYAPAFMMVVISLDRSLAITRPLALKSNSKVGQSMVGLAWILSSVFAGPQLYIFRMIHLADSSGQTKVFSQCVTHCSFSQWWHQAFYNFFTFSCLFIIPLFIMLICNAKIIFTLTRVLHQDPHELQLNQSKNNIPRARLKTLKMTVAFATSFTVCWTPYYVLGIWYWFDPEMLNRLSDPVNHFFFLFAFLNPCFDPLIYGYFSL
Summary of the method: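 Tox21-format agonist screen using human GnRHR-expressing HEK293 cells and a fluorescent calcium dye; kinetic 3-min fluorescence reading after compound addition, 15-point concentration series run in triplicate.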

[4] = target: KiSS-1 receptor (Homo sapiens) (UniProt Q969F8); assay: Human kisspeptin (KISS1R) small molecule agonists, calcium flux assay in KISS1R-HEK293 cells (AID 1920064; active = well fitted curve in the direction sought with a large enough effect in the repeat runs; an effect the other way counts as inactive or inconclusive)
KiSS-1 receptor (Homo sapiens), sequence (Q969F8 whole entry, looked up): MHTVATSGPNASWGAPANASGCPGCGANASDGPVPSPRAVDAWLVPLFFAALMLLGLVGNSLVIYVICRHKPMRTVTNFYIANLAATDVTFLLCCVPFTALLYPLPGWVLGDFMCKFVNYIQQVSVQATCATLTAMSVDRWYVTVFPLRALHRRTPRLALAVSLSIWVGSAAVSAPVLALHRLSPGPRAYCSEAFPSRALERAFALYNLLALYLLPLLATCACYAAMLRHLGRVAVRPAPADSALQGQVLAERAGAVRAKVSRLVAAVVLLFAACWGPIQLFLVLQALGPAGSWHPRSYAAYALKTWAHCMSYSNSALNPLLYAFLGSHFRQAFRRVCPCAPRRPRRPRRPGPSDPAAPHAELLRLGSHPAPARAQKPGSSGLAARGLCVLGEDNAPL
Summary of the method: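 Intracellular calcium mobilization in KISS1R-HEK293 cells was recorded by fluorescence (Ex/Em 480/540) for 3 min following compound addition to cells pre-loaded 1 h with calcium dye.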

[5] = G protein-coupled receptor (GPCR) small molecule agonists, calcium flux assay: HEK293 wild type cell line counter screen (AID 1920065)
Summary of the method: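 In this agonist-mode screen, ATP is the positive control and DMSO the vehicle. Cells grow 18 h before a 1 h dye incubation at 37 C; signal is taken at Ex/Em 480/540 over 3 min.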

[6] = p53 small molecule agonists, cell-based qHTS assay with human liver microsomes (AID 1963577)
Summary of the method: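 Compounds act here after metabolic activation: human liver microsomes and NADPH, both at 0.5 mg/mL final, were co-added to p53RE-bla cells. Incubation ran 16 h at 37 C, followed by LiveBLAzer detection.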

[7] = p53 small molecule agonists, cell-based qHTS assay with rat liver microsomes (AID 1963578)
Summary of the method: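 Read-out is beta-lactamase reporter fluorescence (LiveBLAzer, 2 h, room temperature, dark) in p53RE-bla cells treated 16 h at 37 C with compound, rat liver microsomes and NADPH, both 0.5 mg/mL final.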

[8] = p53 small molecule agonists, cell-based qHTS assay with human liver microsomes: qHTS cell viability counter screen (AID 1963579); note: nearly all actives have a fitted effect of over 45% in size
Summary of the method: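 Cells carrying the p53 response-element beta-lactamase reporter are treated for 16 h at 37 C with test compounds in the presence of human liver microsomes and NADPH (both 0.5 mg/mL final); ATP-based CellTiter-Glo luminescence then reports viability.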

[9] = p53 small molecule agonists, cell-based qHTS assay with rat liver microsomes: qHTS cell viability counter screen (AID 1963580); note: nearly all actives have a fitted effect of over 45% in size
Summary of the method: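 In HCT-116 cells carrying a p53 response element-bla reporter, compounds were metabolically activated in situ by rat liver microsomes with NADPH over 16 h. Cell ATP content then served as the cytotoxicity measure.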

[10] = p53 small molecule agonists, cell-based qHTS assay (AID 1963582; active = well fitted activation curve with a large enough effect in the signal ratio in the repeat runs, not every such curve was filed as active; the % refers to the signal ratio)
Summary of the method: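 Agonist activity was scored from beta-lactamase FRET fluorescence in p53RE-bla cells treated 16 h at 37 C with compounds in DMSO, substrate incubation being 2 h at room temperature.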

[11] = target: 5-hydroxytryptamine receptor 2A (Homo sapiens) (UniProt P28223); assay: 5-hydroxytryptamine receptor 2A (HTR2A) small molecule antagonists, cell-based qHTS assay (AID 1963586); note: nearly all actives have a fitted effect of over 45% in size
5-hydroxytryptamine receptor 2A (Homo sapiens), sequence (P28223 whole entry, looked up): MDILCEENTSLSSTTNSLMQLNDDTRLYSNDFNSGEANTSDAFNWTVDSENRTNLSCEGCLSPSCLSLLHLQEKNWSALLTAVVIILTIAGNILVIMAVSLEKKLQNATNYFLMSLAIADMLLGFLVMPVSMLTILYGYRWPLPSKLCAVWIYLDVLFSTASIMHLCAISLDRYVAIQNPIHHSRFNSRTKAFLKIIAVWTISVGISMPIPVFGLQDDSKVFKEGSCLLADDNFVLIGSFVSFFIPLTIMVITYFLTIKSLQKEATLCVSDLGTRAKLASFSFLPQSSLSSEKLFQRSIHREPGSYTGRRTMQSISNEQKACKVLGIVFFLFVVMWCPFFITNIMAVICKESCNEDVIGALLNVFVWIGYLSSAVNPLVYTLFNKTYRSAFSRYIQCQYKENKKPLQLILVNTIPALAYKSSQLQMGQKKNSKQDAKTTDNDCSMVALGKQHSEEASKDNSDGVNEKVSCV
Summary of the method: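 Antagonist-mode intracellular calcium assay: DOI (4 nM) added after 5 min compound pre-incubation at room temperature to dye-loaded HTR2A-CHO cells. Fluorescence followed for 3 min, sampled every second.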

[12] = target: 5-hydroxytryptamine receptor 2A (Homo sapiens) (UniProt P28223); assay: 5-hydroxytryptamine receptor 2A (HTR2A) small molecule agonists, cell-based qHTS assay (AID 1963587); note: nearly all actives have a fitted effect of over 30% in size
Summary of the method: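 HTR2A-CHO cells, plated 18 h at 37 C/5% CO2, dye-loaded 1 h at 37 C; compounds in DMSO added by pin tool (agonist mode). Intracellular calcium flux read as kinetic fluorescence on FDSS over 2 min at 1 s intervals.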

[13] = target: Muscarinic acetylcholine receptor M1 (Homo sapiens) (UniProt P11229); assay: Cholinergic receptor muscarinic 1 (CHRM1) small molecule agonists, cell-based qHTS assay (AID 1963589); note: nearly all actives have a fitted effect of over 35% in size
Muscarinic acetylcholine receptor M1 (Homo sapiens), sequence (P11229 whole entry, looked up): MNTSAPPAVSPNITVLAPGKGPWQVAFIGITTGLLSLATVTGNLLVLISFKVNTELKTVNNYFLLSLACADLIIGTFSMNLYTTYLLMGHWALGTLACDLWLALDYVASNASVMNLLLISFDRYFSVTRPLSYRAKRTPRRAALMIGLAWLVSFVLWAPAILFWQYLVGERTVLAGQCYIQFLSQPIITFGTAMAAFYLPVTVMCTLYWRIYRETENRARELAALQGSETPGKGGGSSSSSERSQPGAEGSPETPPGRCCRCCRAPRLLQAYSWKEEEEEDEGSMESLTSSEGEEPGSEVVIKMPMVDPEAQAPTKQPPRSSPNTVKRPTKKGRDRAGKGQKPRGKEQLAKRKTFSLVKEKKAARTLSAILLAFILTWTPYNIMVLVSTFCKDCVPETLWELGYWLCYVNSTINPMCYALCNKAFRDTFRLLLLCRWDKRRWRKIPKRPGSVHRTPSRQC
Summary of the method: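 Stable CHRM1-CHO cells (human receptor) were incubated 18 h, dye-loaded for 1 h at 37 C and exposed to test compounds for agonist activity, with calcium-dependent fluorescence followed kinetically.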

[14] = cAMP Responsive Elements (CRE) small molecule agonists, cell-based qHTS assay (AID 1963590); note: potency is the fitted concentration of half-maximal effect
Summary of the method: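 FRET-based beta-lactamase readout (LiveBLAzer B/G, 2 h RT) quantified CRE activation in HEK 293T CRE-bla cells after 3 h treatment with DMSO-dissolved compounds.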

[15] = cAMP Responsive Elements (CRE) small molecule antagonists, cell-based qHTS assay (AID 1963591; active = well fitted inhibition curve with a large enough effect in the signal ratio in the repeat runs, not every such curve was filed as active; the % refers to the signal ratio)
Summary of the method: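 qHTS in CRE-bla HEK 293T cells: compound in DMSO, then 0.25 uM NKH477 (final), 3 h at 37 °C/5% CO2; beta-lactamase FRET read-out after 2 h substrate incubation.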

[16] = target: Beta-2 adrenergic receptor (Homo sapiens) (UniProt P07550); assay: Adrenergic beta2 receptor (ADRB2) small molecule antagonists, cell-based qHTS assay (AID 1963592); note: series mostly up to about 92 µM; nearly all actives have a fitted effect of over 50% in size
Beta-2 adrenergic receptor (Homo sapiens), sequence (P07550 whole entry, looked up): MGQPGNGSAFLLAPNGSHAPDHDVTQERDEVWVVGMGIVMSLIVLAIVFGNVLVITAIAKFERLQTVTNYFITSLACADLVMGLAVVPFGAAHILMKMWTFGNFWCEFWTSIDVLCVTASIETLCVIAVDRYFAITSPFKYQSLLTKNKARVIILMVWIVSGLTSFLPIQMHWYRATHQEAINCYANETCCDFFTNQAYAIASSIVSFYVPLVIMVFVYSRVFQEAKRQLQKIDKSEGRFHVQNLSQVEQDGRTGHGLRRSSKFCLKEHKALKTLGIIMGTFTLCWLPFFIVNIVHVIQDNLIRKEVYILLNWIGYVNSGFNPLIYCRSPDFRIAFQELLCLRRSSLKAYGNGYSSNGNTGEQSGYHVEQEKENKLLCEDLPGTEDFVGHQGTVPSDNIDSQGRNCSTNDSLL
Summary of the method: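 Cells (CHO, stable ADRB2 overexpression) incubated 18-20hr at 37C; compounds added from DMSO; agonist mix (1nM isoproterenol, 100uM IBMX, 25uM Ro-20-1724) added; 0.5hr RT; d2-cAMP and anti-cAMP-cryptate added; 1hr RT; 665/615 nm read.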

[17] = target: Beta-2 adrenergic receptor (Homo sapiens) (UniProt P07550); assay: Adrenergic beta2 receptor (ADRB2) small molecule agonists, cell-based qHTS assay (AID 1963593);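 note: CHO cells stably overexpressing human ADRB2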
Summary of the method: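 CHO cells stably over-expressing ADRB2 were plated overnight at 37C, then dosed with compounds plus a stimulation mix containing 100uM IBMX and 25uM Ro-20-1724 for 0.5hr at room temperature. cAMP was measured by HTRF competition, 1hr.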

[18] = target: D(2) dopamine receptor (Homo sapiens) (UniProt P14416); assay: Dopamine D2 receptor (DRD2) small molecule agonists, cell-based qHTS assay (AID 1963594); note: nearly all actives have a fitted effect of over 35% in size
D(2) dopamine receptor (Homo sapiens), sequence (P14416 whole entry, looked up): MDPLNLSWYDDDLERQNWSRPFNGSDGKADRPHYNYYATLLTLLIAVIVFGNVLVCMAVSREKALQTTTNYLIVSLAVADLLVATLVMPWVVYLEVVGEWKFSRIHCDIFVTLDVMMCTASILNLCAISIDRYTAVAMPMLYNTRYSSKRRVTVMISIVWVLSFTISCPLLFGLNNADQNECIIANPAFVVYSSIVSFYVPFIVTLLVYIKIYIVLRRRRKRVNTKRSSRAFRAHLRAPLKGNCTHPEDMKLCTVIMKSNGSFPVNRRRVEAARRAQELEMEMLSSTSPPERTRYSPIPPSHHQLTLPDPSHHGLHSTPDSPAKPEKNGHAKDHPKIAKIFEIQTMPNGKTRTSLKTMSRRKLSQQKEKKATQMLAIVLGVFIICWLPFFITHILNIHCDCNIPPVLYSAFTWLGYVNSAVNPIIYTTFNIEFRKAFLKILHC
Summary of the method: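 HEK293 cells stably expressing DRD2 were cultured 24 h at 37 C, then given Ro20-1724 (0.1 mM final) and compounds for 10 min at room temperature. NKH477 (200nM) was then added for 30 min. cAMP was read by HTRF.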

[19] = target: D(2) dopamine receptor (Homo sapiens) (UniProt P14416); assay: Dopamine D2 receptor (DRD2) small molecule antagonists, cell-based qHTS assay (AID 1963595; active = well fitted inhibition curve with a large enough effect in the signal ratio in the repeat runs, with a control signal flat; the % refers to the signal ratio)
Summary of the method: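 HEK293 cells stably expressing DRD2, preincubated with 0.1 mM Ro20-1724 and compounds 10 min, were stimulated with 200 nM NKH477 plus 12 nM quinpirole for 30 min at room temperature; cAMP measured by HTRF (665/620 nm).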

[20] = p53 small molecule agonists, cell-based qHTS assay: qHTS cell viability counter screen (AID 1963581); note: nearly all actives have a fitted effect of over 45% in size
Summary of the method: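 Compounds are pinned onto HCT-116 p53RE-bla cells and left 16 h at 37 C. Following the reporter FRET read, ATP is quantified by CellTiter-Glo luminescence after 30 min at room temperature.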

Measured: Potency

CC1(C)CC(N=C=O)CC(C)(CN=C=O)C1 (configuration not stated)
inactive: [1] | [2] | [3] | [4] | [5] | [6] | [7] | [8] | [9] | [10] | [11] | [12] | [13] | [14] | [15] | [16] | [17] | [18] | [19]

C[C@]12CC[C@@H]3c4ccc(O)cc4CC[C@H]3[C@@H]1C[C@@H](O)[C@@H]2O
inactive: [1] | [2] | [3] | [4] | [5] | [6] | [7] | [8] | [9] | [20] | [10] | [14] | [16] | [17] | [18] | [19]

C#C[C@]1(O)CC[C@H]2[C@@H]3CCC4=Cc5oncc5C[C@]4(C)[C@H]3CC[C@@]21C
inactive: [2] | [3] | [4] | [5] | [6] | [7] | [8] | [9] | [20] | [16] | [18] | [19]
active: [1] 61.1 µM and 23.7 µM | [14] 29.8 µM

Cc1cccc(O)c1
inactive: [1] | [2] | [3] | [4] | [5] | [6] | [7] | [8] | [9] | [20] | [11] | [12] | [13] | [14] | [15] | [16] | [18] | [19]
